Several values for one entry are separate records, joined by “and”; a condition that tells them apart may be missing. Identical values can stand only once. Activity calls are given as the source filed them.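 The calls were made as follows, unless noted: active = compounds whose cell count with miR-34 switched on is under 0.7 times the count with it off; inactive = the rest.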
Also: test concentration not given here.

A short description of one assay: sensitizers of A549 cells to miR-34 induction, primary screen, imaging, A549 dox-inducible miR-34, nuclei and caspase counts (AID 1347080). The settings on record: A549 miR-34 inducible, Hoechst nuclei count, 48 h; stronger effect = lower value; cell number ratio, induced over uninduced.
Take `Cc1cc2c(F)c(Oc3ncnn4cc(OCC(C)OC(=O)C(C)N)c(C)c34)ccc2[nH]1` (stereo not drawn): the fold change was 1.09 (inactive).

On to `Cc1c(F)cc(C(=O)NC2CC2)cc1-c1ccc(C(=O)NCC(C)(C)C)cn1`, for which the fold change is 0.832 (inactive).

On to `O=S(=O)(c1cccc2c(I)cccc12)N1CCCNCC1`, for which the fold change was 0.977 (inactive) and 0.963 (inactive).

Regarding `CNC(=O)[C@H](Cc1c[nH]c2ccccc12)NC(=O)[C@@H](CC(=O)NO)CC(C)C`, the fold change is 1.03 (inactive).

As to `O=C(Nc1cccc(C(F)(F)F)c1)Nc1cc(S(=O)(=O)NC2CC2)ccc1-c1ccsc1`, the fold change was 0.892 (inactive).

Consider `Cn1cnc(-c2cc3nccc(Oc4ccc(NC(=S)NC(=O)Cc5ccccc5)cc4F)c3s2)c1`, for which the fold change is 0.83 (inactive).

Consider `Cn1cc(-c2ccc3c(c2)CCN3C(=O)Cc2cccc(C(F)(F)F)c2)c2c(N)ncnc21`, for which the fold change is 0.811 (inactive).

Still in this assay, the particulars now being: A549 miR-34 inducible, Hoechst nuclei count, 48 h; measured here: relative caspase fold change +Dox/-Dox.
Take `Cc1cc2c(F)c(Oc3ncnn4cc(OCC(C)OC(=O)C(C)N)c(C)c34)ccc2[nH]1` (stereo not drawn): the fold change stood at 0.564.

On to `Cc1c(F)cc(C(=O)NC2CC2)cc1-c1ccc(C(=O)NCC(C)(C)C)cn1`, for which the fold change was 0.447.

Consider `O=S(=O)(c1cccc2c(I)cccc12)N1CCCNCC1`, for which the fold change is 0.686 and 1.04.

As to `CNC(=O)[C@H](Cc1c[nH]c2ccccc12)NC(=O)[C@@H](CC(=O)NO)CC(C)C`, the fold change was determined as 0.925.

With `O=C(Nc1cccc(C(F)(F)F)c1)Nc1cc(S(=O)(=O)NC2CC2)ccc1-c1ccsc1`, the fold change came to 0.311.

`Cn1cnc(-c2cc3nccc(Oc4ccc(NC(=S)NC(=O)Cc5ccccc5)cc4F)c3s2)c1`: the fold change turned out to be 1.19.

With `Cn1cc(-c2ccc3c(c2)CCN3C(=O)Cc2cccc(C(F)(F)F)c2)c2c(N)ncnc21`, the fold change was determined as 0.484.

Staying with this assay, now noted: A549 miR-34 inducible, Hoechst nuclei count, 48 h; measured here: total cells with miR-34 induction; stronger effect = lower value.
As to `Cc1cc2c(F)c(Oc3ncnn4cc(OCC(C)OC(=O)C(C)N)c(C)c34)ccc2[nH]1` (stereo not drawn), the cell count turned out to be 4840.

As for `Cc1c(F)cc(C(=O)NC2CC2)cc1-c1ccc(C(=O)NCC(C)(C)C)cn1`, the cell count was 7400.

In the case of `O=S(=O)(c1cccc2c(I)cccc12)N1CCCNCC1`, the cell count was 7130 and 3010.

As for `CNC(=O)[C@H](Cc1c[nH]c2ccccc12)NC(=O)[C@@H](CC(=O)NO)CC(C)C`, the cell count came to 4790.

On to `O=C(Nc1cccc(C(F)(F)F)c1)Nc1cc(S(=O)(=O)NC2CC2)ccc1-c1ccsc1`, for which the cell count came out at 6420.

On to `Cn1cnc(-c2cc3nccc(Oc4ccc(NC(=S)NC(=O)Cc5ccccc5)cc4F)c3s2)c1`, for which the cell count stood at 3930.

Take `Cn1cc(-c2ccc3c(c2)CCN3C(=O)Cc2cccc(C(F)(F)F)c2)c2c(N)ncnc21`: the cell count worked out at 4720.

Staying with this assay, now noted: A549 miR-34 inducible, Hoechst nuclei count, 48 h; measured here: total cells without miR-34 induction.
For the compound `Cc1cc2c(F)c(Oc3ncnn4cc(OCC(C)OC(=O)C(C)N)c(C)c34)ccc2[nH]1` (stereo not drawn), the cell count was 4460.

Regarding `Cc1c(F)cc(C(=O)NC2CC2)cc1-c1ccc(C(=O)NCC(C)(C)C)cn1`, the cell count worked out at 8890.

For `O=S(=O)(c1cccc2c(I)cccc12)N1CCCNCC1`, the cell count is 7300 and 3130.

Regarding `CNC(=O)[C@H](Cc1c[nH]c2ccccc12)NC(=O)[C@@H](CC(=O)NO)CC(C)C`, the cell count is 4630.

Turning to `O=C(Nc1cccc(C(F)(F)F)c1)Nc1cc(S(=O)(=O)NC2CC2)ccc1-c1ccsc1`, the cell count came to 7200.

`Cn1cnc(-c2cc3nccc(Oc4ccc(NC(=S)NC(=O)Cc5ccccc5)cc4F)c3s2)c1`: the cell count turned out to be 4730.

Turning to `Cn1cc(-c2ccc3c(c2)CCN3C(=O)Cc2cccc(C(F)(F)F)c2)c2c(N)ncnc21`, the cell count stood at 5820.

Another assay in a line: survival rescue of mitochondrial mutant cells in low glucose, primary screen, MELAS cybrids, Rieske KO mouse fibroblasts, CellTiter-Glo (AID 1508586;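 active = mean z-score across replicates of 1.96 or higher in either the MELAS or the Rieske mutant cell line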;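 also: z relative to plate mean and SD of compound and empty wells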). The settings on record: MELAS cybrid survival, CellTiter-Glo 48 h, stronger effect = higher value.
As to `Cc1cc2c(F)c(Oc3ncnn4cc(OCC(C)OC(=O)C(C)N)c(C)c34)ccc2[nH]1` (stereo not drawn), the z-score was 0.128 (inactive).

With `Cc1c(F)cc(C(=O)NC2CC2)cc1-c1ccc(C(=O)NCC(C)(C)C)cn1`, the z-score was -0.46 (inactive).

Regarding `O=C(Nc1cccc(C(F)(F)F)c1)Nc1cc(S(=O)(=O)NC2CC2)ccc1-c1ccsc1`, the z-score is -0.374 (inactive).

In the case of `Cn1cnc(-c2cc3nccc(Oc4ccc(NC(=S)NC(=O)Cc5ccccc5)cc4F)c3s2)c1`, the z-score was -0.555 (inactive).

As for `Cn1cc(-c2ccc3c(c2)CCN3C(=O)Cc2cccc(C(F)(F)F)c2)c2c(N)ncnc21`, the z-score is -0.412 (inactive).

The same assay, now with this note: Rieske KO mouse fibroblast survival, CellTiter-Glo 72 h.
On to `Cc1cc2c(F)c(Oc3ncnn4cc(OCC(C)OC(=O)C(C)N)c(C)c34)ccc2[nH]1` (stereo not drawn), for which the z-score is 1.06.

As to `Cc1c(F)cc(C(=O)NC2CC2)cc1-c1ccc(C(=O)NCC(C)(C)C)cn1`, the z-score worked out at 0.488.

As to `O=C(Nc1cccc(C(F)(F)F)c1)Nc1cc(S(=O)(=O)NC2CC2)ccc1-c1ccsc1`, the z-score is -0.851.

`Cn1cnc(-c2cc3nccc(Oc4ccc(NC(=S)NC(=O)Cc5ccccc5)cc4F)c3s2)c1` yielded a z-score of -0.0569.

Compound `Cn1cc(-c2ccc3c(c2)CCN3C(=O)Cc2cccc(C(F)(F)F)c2)c2c(N)ncnc21` came in with a z-score of -1.76.
